This is part of a sample that, as a whole, favours compounds with a hit. Of some 83,000 tested, about 20% had one in any assay.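 Each cell line was grown in a 96-well plate and treated with one concentration of compound for 48 hours. Values below 10 were considered active.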 Active and inactive are the calls of the source.
What follows are compounds tested on SR leukemia (assay: NCI-60 one-dose screen, 48 h (100 = growth as untreated, 0 = no growth, -100 = all killed)). Conditions: 10 µM unless noted.
Description: Growth inhibition of the SR human tumor cell line is measured as a screen for anti-cancer activity. Cells are grown in 96 well plates and exposed to the test compound for 48 hours. Compounds are tested at a single concentration, which is 10^-5 M for most compounds. The reported endpoint is percent growth (GI% or GIPRCNT), where numbers from 0 - 100% represent growth inhibition, and numbers from -100% - 0 represent cell death. For example, a value of 40 represents 60% growth inhibition. A value of 0 means no net growth occurred over the course of the experiment. A value of -40 indicates 40% of cells at the beginning of the experiment died by the end of the experiment. A value of -100 means all cells are dead at the end of the experiment.
NCI-60 Human Tumor Cell Lines Screen was performed using the standard one-dose NCI protocol, which is described in more detail at https://dtp.cancer.gov/discovery_development/nci-60/default.htm.
Compounds with GIPRCNT values below 10 were considered active. Activity score was based on GIPRCNT using the following formula: […]
Score is 0 for GIPRCNT values of 100 or above, 50 for GIPRCNT values of 0, and 100 for GIPRCNT values of -100.

**Q.** For CCCCCc1c(C)[nH]c(/C=C2\N=C(c3ccc[nH]3)C=C2Oc2ccc(Cl)cc2)c1C, which growth is on record?
**A.** -9.44% [100 µM] (active)

**Q.** For O=C(COc1ccc(/C=C2\Oc3ccc4ccccc4c3C2=O)cc1)c1ccc(Cl)cc1, which growth is on record?
**A.** 26.8% (inactive)

**Q.** For O=C(N/N=C/c1cccc([N+](=O)[O-])c1)c1ccc(Br)o1, which growth is on record?
**A.** 134% (inactive)

**Q.** For O=CNc1ccc2c(c1)Cc1cc([N+](=O)[O-])ccc1-2, which growth is on record?
**A.** 31.6% (inactive)

**Q.** c1ccc(Nc2ccc(Nc3nc(-c4ccccc4)nc4ccccc34)cc2)cc1 was tested. Which growth did it give?
**A.** 52.1% (inactive)

**Q.** CCOC(=O)C1=CCC(n2cc(C)c(=O)[nH]c2=O)O1 (stereo not given) was tested. Which growth did it give?
**A.** 94.8% (inactive)

**Q.** With Cc1nn(-c2nc3ccccc3s2)c(C)c1Oc1ccccc1O as the compound, how does the growth read?
**A.** 19.6% (inactive)

**Q.** Which growth does the source give for COc1ccc2nc(N/N=C(\C)c3ccccn3)cc(C)c2c1 here?
**A.** -40.9% (active)

**Q.** For COc1ccc(-c2c3c(N)nc(-c4ccncc4)nc3nc3c2c(C)nn3-c2ccccc2)cc1, which growth is on record?
**A.** 17.1% (inactive)

**Q.** For CC(NC(=O)Oc1cccc2ccccc12)c1ccccc1 (stereo not given), which growth is on record?
**A.** 90.8% (inactive)

**Q.** Which growth does the source give for N#Cc1c(-c2ccc(F)cc2)n2c(nc1=O)SC(=O)C2=O here?
**A.** 91.3% (inactive)

**Q.** ICCC(c1ccccc1)(c1ccccc1)c1ccccc1 was tested. Which growth did it give?
**A.** -28.7% (active)

**Q.** How did the growth turn out when CC[C@@H](C)/C=C(C)/C=C/C(O)=C1\C(=O)N[C@@H](Cc2ccc(OC(=O)[C@@](OC)(c3ccccc3)C(F)(F)F)cc2)C1=O was run?
**A.** 62.6% (inactive)

**Q.** With CCSc1nc(Nc2ccc(S(=O)(=O)Nc3ccon3)cc2)c(C#N)c(-c2cccc(Br)c2)n1 as the compound, how does the growth read?
**A.** 93.7% (inactive)

**Q.** COc1ccc(C2=NN(C(N)=S)C(c3ccc4c(c3)OCO4)C2)cc1 (stereo not given) was tested. Which growth did it give?
**A.** 4.75% (active)

**Q.** Which growth does the source give for CCSc1nc(-c2ccc(F)cc2)c(C#N)c(=O)[nH]1 here?
**A.** 118% (inactive)

**Q.** For Cc1nn(-c2ccccc2)cc1/C=C1\SC(N2CCCCC2)=NC1=O, which growth is on record?
**A.** 8.09% (active)

**Q.** Which growth does the source give for CN1CCC[C@@H]1CCO[C@](C)(c1ccccc1)c1ccc(Cl)cc1 here?
**A.** 59.7% (inactive)

**Q.** CC1CN(/N=C/c2ccc([N+](=O)[O-])o2)C(=N)O1 (stereo not given) was tested. Which growth did it give?
**A.** 107% (inactive)

**Q.** Cc1cn(C(C=O)OC(C=O)CO)c(=O)[nH]c1=O (stereo not given) was tested. Which growth did it give?
**A.** 93.9% (inactive)

**Q.** For COc1cc(C2CC(C3C(=O)N(C)C(=O)N(C)C3=O)=NN2c2cc(Cl)cc(Cl)c2)cc(OC)c1OC (stereo not given), which growth is on record?
**A.** 94.5% (inactive)

**Q.** With COc1ccc(CNC(=O)c2c(C)n([O-])c3ccc(OC)cc3[n+]2=O)cc1 as the compound, how does the growth read?
**A.** 90.4% (inactive)

**Q.** CC1(C)CC2(C)CC(=O)C1C(C(=O)O)C2C(=O)O (stereo not given) was tested. Which growth did it give?
**A.** 90% (inactive)

**Q.** Nc1ccccc1C#Cc1ccccc1C#Cc1ccc(OCCCCCCOc2ccc(C#Cc3ccccc3C#Cc3ccccc3N)cc2)cc1 was tested. Which growth did it give?
**A.** 94.7% (inactive)

**Q.** How did the growth turn out when CCCCN=C(N)c1ccc(OCCSCCOc2ccc(C(N)=NCCCC)cc2)cc1 was run?
**A.** 44.7% (inactive)

**Q.** COc1ccc([N+](=O)[O-])c(S(=O)(=O)c2ccc(Cl)cc2)n1 was tested. Which growth did it give?
**A.** -16% (active)

**Q.** Which growth does the source give for CCCCCc1c(C)[nH]c(/C=C2\N=C(c3ccc[nH]3)C=C2Oc2ccccc2)c1C here?
**A.** 8.8% [100 µM] (active)

**Q.** COC(=O)[C@H](Cc1cnc[nH]1)NC(=O)[C@@H](NC(=O)Nc1cc(C(F)(F)F)cc(C(F)(F)F)c1)C(C)C was tested. Which growth did it give?
**A.** -37% [100 µM] (active)

**Q.** How did the growth turn out when O=C1C2C(C(=O)N1CC[Se][Se]CCN1C(=O)C3C(C1=O)[C@H]1C=C[C@@H]3C1)[C@H]1C=C[C@@H]2C1 (stereo not given in full) was run?
**A.** 4.3% (active)

**Q.** For C=CCN(/C=C/CN(CC=C)CC=C)CC=C, which growth is on record?
**A.** 85.3% (inactive)

**Q.** With NC(=O)NS(=O)(=O)c1ccc(N2N=C(C(F)(F)F)CC2c2cc(C(F)(F)F)cc(C(F)(F)F)c2)cc1 (stereo not given) as the compound, how does the growth read?
**A.** 66.2% (inactive)

**Q.** COc1ccc(-c2nc3sc4c(c3c(=O)[nH]2)CCCCCC4)cc1 was tested. Which growth did it give?
**A.** 27.9% (inactive)

**Q.** For Cc1sc2nc(N3CCCCC3)[nH]c(=O)c2c1C, which growth is on record?
**A.** 97% (inactive)

**Q.** For CC12CCC3C(=CCc4cc(O)ccc43)C1CCC2=O (stereo not given), which growth is on record?
**A.** 97.6% (inactive)

**Q.** N#CC1c2ccccc2C=CN1C(=O)N(c1ccccc1)c1ccccc1 (stereo not given) was tested. Which growth did it give?
**A.** 1.1% (active)

**Q.** For Cc1[nH]c(=O)[nH]c(=O)c1CCSSCCc1c(C)[nH]c(=O)[nH]c1=O, which growth is on record?
**A.** 79.6% (inactive)

**Q.** O=C(N/N=C/c1cccc(O)c1O)c1ccccc1 was tested. Which growth did it give?
**A.** 18.2% (inactive)

**Q.** How did the growth turn out when CCN(Cc1cccc(S(=O)(=O)[O-])c1)c1ccc(C(=C2C=CC(=[N+](CC)Cc3cccc(S(=O)(=O)O)c3)C=C2)c2ccccc2S(=O)(=O)O)cc1 was run?
**A.** 95.6% (inactive)

**Q.** Which growth does the source give for N/C(=N\c1nc2ccccc2s1)NC(=O)Nc1ccccc1Cl here?
**A.** 9.92% (active)

**Q.** How did the growth turn out when CCCn1c(N)c(C(=O)CNc2ccc(I)cc2)c(=O)[nH]c1=O was run?
**A.** 139% (inactive)

Source: PubChem BioAssay (NCI)
